The source made the active and inactive calls. Calls follow the shape of the dose curve; as a rule, active = well fitted curve in the direction sought with a large enough effect; inactive = no such curve, though single readings can be large or run the other way.

The target of this assay is Lysosomal alpha-glucosidase (Homo sapiens) (UniProt P10253). The experiment in a line: qHTS Assay for Inhibitors and Activators of N370S glucocerebrosidase as a Potential Chaperone Treatment of Gaucher Disease: Alpha-Glucosidase Counterscreen. The note with it: purified human alpha-glucosidase, 4MU-alpha-glucoside fluorescence. The text has this:
NIH Chemical Genomics Center [NCGC] NIH Molecular Libraries Probe Production Centers Network [MLPCN] MLPCN Grant: MH086442-01 Assay Submitter (PI): Wei Zheng Glucocerebrosidase (GC) catalyzes the hydrolysis of beta-glucocerebroside to glucose and ceramide in lysosomes. Mutations in the glucocerebrosidase gene result in Gaucher disease, an autosomal recessive lysosomal storage disorder. Many of the mutations encountered in patients with Gaucher disease are missense alterations that may cause misfolding, decreased stability and/or mistrafficking of this lysosomal protein. […] These inhibitors include iminosugar analogs and three non-iminosugar inhibitors identified from a previous HTS of 62,000 compounds with the wild type recombinant enzyme. However, the enhancement of enzyme activity by the chaperone action of an enzyme inhibitor must be balanced against the direct inhibition of the enzyme. An enzyme activator could also function as a chaperone by binding to the enzyme and helping to correct its misfolding and mistrafficking. While activators for GC have not yet been identified, they may have better therapeutic potential than inhibitors. Therefore the discovery and development of chemical activators may provide a new strategy for the chaperone therapy. To characterize compound selectivity, selected hits from the primary screen were screened against purified alpha-glucosidase, a related sugar hydrolase. Alpha-glucosidase is responsible for hydrolysis of terminal, non-reducing 1,4-linked alpha-D-glucose residues with release of alpha-D-glucose.
NCGC Assay Protocol Summary: This is a fluorogenic enzyme assay with 4-methylumbelliferyl-alpha-D-[…] as the substrate and human alpha-glucosidase as the enzyme preparation. Upon the hydrolysis of this fluorogenic substrate, the resulting product, 1. 4-methyllumbelliferone, can be excited at 365 nm and emits at 440 nm which can be detected by a standard fluorescence plate reader. Data were normalized to the controls for basal activity (without enzyme) and 100% activity (with enzyme). The AC50 values were determined from concentration-response data modeled with the standard Hill equation. Assay buffer: 50 mM citric acid (titrated with potassium phosphate to pH 5.0), 0.005% Tween-20, pH 5.0. (pH 5.0 is an optimal condition for this enzyme assay) 1536-well assay protocol for the human alpha-glucosidase: (1) Add 2 ul/well of enzyme (4 nM final) (2) Add 23 nL compounds in DMSO solution. The final titration was 0.7 nM to 77 uM. (3) Add 1 ul of substrate (400 uM final) (4) Incubate at room temperature for 20 min. (5) Add 2 ul stop solution (1M NaOH and 1M Glycine mixture, pH 10) (6) Detect the assay plate in a ViewLux plate reader (PerkinElmer) with Ex=365 nm and Em=440nm. Keywords: Alpha-glucosidase, Pompe Disease, pharmacological chaperone, chaperone therapy, high throughput screening, alpha-glucosidase inhibitor, MLSMR, MLSCN, NIH Roadmap, qHTS and NCGC
For orientation: qHTS replaces the single test concentration by a dilution series.
Turning to `O=S(=O)(c1cccc(C(F)(F)F)c1)N1CCN(c2nc(-c3ccccc3)nc3ccccc23)CC1`, the max response was -12.7% (inactive).
The value for `CCOC(=O)c1ccc(S(=O)(=O)N2CCN(c3nc(-c4cccs4)nc4ccccc34)CC2)cc1` was -8.25% (inactive).
Turning to `O=S(=O)(c1ccccc1Cl)N1CCN(c2nc(-c3cccs3)nc3ccccc23)CC1`, the max response was -12.9% (inactive).
In the case of `CC(=O)c1ccc(S(=O)(=O)N2CCN(c3nc(-c4cccs4)nc4ccccc34)CC2)cc1`, the max response is -5.52% (inactive).
As to `COc1ccc(S(=O)(=O)N2CCN(c3nc(-c4ccccc4)nc4ccccc34)CC2)cc1`, the max response was -14.8% (inactive).
Consider `O=S(=O)(c1ccc(F)cc1)N1CCN(c2nc(-c3ccc(F)cc3)nc3cc(Cl)ccc23)CC1`, for which the max response is -3.75% (inactive).
The value for `O=[N+]([O-])c1ccc(S(=O)(=O)N2CCN(c3nc(-c4ccccc4)nc4ccccc34)CC2)cc1` was -3.59% (inactive); that for `NS(=O)(=O)c1ccc(S(=O)(=O)N2CCN(c3nc(-c4ccccc4)nc4ccccc34)CC2)cc1` was -7.36% (inactive).
On to `O=[N+]([O-])c1ccc(S(=O)(=O)N2CCN(c3nc(-c4cccs4)nc4ccccc34)CC2)cc1`, for which the max response was -5.9% (inactive).
In the case of `O=S(=O)(c1ccccc1Br)N1CCN(c2nc(-c3cccs3)nc3ccccc23)CC1`, the max response is -2.87% (inactive).
Consider `COc1ccc(-c2nc(N3CCN(S(=O)(=O)c4ccccc4)CC3)c3ccccc3n2)cc1`, for which the max response was -7.46% (inactive).
As for `O=S(=O)(c1ccc(Cl)cc1)N1CCN(c2nc(-c3cccc(Br)c3)nc3ccccc23)CC1`, the max response was -4.16% (inactive).
With `O=S(=O)(c1ccc(Cl)cc1)N1CCN(c2nc(-c3cccs3)nc3ccccc23)CC1`, the max response was -6.67% (inactive).
The value for `O=S(=O)(c1ccc(Cl)cc1)N1CCN(c2nc(-c3ccccc3)nc3ccccc23)CC1` was -10.6% (inactive); that for `O=S(=O)(c1ccc(C(F)(F)F)cc1)N1CCN(c2nc(-c3cccs3)nc3ccccc23)CC1` was -11.2% (inactive).
Then `O=S(=O)(c1ccc(C(F)(F)F)cc1)N1CCN(c2nc(-c3ccccc3)nc3ccccc23)CC1`, with -6.24% (inactive); and `N#Cc1ccc(S(=O)(=O)N2CCN(c3nc(-c4cccs4)nc4ccccc34)CC2)cc1`, with -5.53% (inactive); and `O=S(=O)(c1ccccc1)N1CCN(c2nc(-c3ccc(F)cc3)nc3cc(Cl)ccc23)CC1`, with -8.72% (inactive).
Turning to `O=[N+]([O-])c1cccc(S(=O)(=O)N2CCN(c3nc(-c4cccs4)nc4ccccc34)CC2)c1`, the max response was -3.53% (inactive).
Turning to `O=S(=O)(c1ccc2c(c1)OCCO2)N1CCN(c2nc(-c3ccccc3)nc3ccccc23)CC1`, the max response was -3.22% (inactive).
With `CC(C)(C)c1ccc(S(=O)(=O)N2CCN(c3nc(-c4ccccc4)nc4ccccc34)CC2)cc1`, the max response is -7.51% (inactive).
`N#Cc1ccc(S(=O)(=O)N2CCN(c3nc(-c4ccccc4)nc4ccccc34)CC2)cc1`: the max response is -5.2% (inactive).
Then `O=S(=O)(c1ccc(Cl)cc1)N1CCN(c2nc(-c3ccc(F)cc3)nc3cc(Cl)ccc23)CC1`, with -5.47% (inactive); and `O=S(=O)(c1ccc(F)cc1)N1CCN(c2nc(-c3cccs3)nc3ccccc23)CC1`, with -15.5% (inactive).
`O=S(=O)(c1ccccc1Cl)N1CCN(c2nc(-c3ccccc3)nc3ccccc23)CC1`: the max response was -4.34% (inactive).
For the compound `S=C(NCCCc1cnc[nH]1)NCCCN(Cc1ccc(Cl)c(Cl)c1)c1ccc(Br)cn1`, the max response was -4.15% (inactive).
For `O=S(=O)(c1cccc(C(F)(F)F)c1)N1CCN(c2nc(-c3cccs3)nc3ccccc23)CC1`, the max response is -4.78% (inactive).
Take `O=S(=O)(c1ccc(OC(F)(F)F)cc1)N1CCN(c2nc(-c3cccs3)nc3ccccc23)CC1`: the max response is -3.54% (inactive).
For `O=[N+]([O-])c1cccc(S(=O)(=O)N2CCN(c3nc(-c4ccccc4)nc4ccccc34)CC2)c1`, the max response is -5.2% (inactive).
`O=S(=O)(c1ccc(F)cc1)N1CCN(c2nc(-c3cccs3)nc3cc(Cl)ccc23)CC1`: the max response was -15.8% (inactive).
For `CCOc1ccc(S(=O)(=O)N2CCN(c3nc(-c4ccccc4)nc4ccccc34)CC2)cc1OCC`, the max response was -7.31% (inactive).
The value for `O=[N+]([O-])c1ccccc1S(=O)(=O)N1CCN(c2nc(-c3ccccc3)nc3ccccc23)CC1` was -3% (inactive); that for `O=S(=O)(c1ccc(Cl)cc1)N1CCN(c2nc(-c3ccc(Cl)cc3)nc3ccccc23)CC1` was 1.68% (inactive); that for `O=S(=O)(c1ccccc1C(F)(F)F)N1CCN(c2nc(-c3ccccc3)nc3ccccc23)CC1` was -7.6% (inactive).
Take `O=S(=O)(c1ccc(Br)cc1)N1CCN(c2nc(-c3cccs3)nc3ccccc23)CC1`: the max response is -4.2% (inactive).
Consider `CCOC(=O)c1ccc(S(=O)(=O)N2CCN(c3nc(-c4ccccc4)nc4ccccc34)CC2)cc1`, for which the max response was -5.28% (inactive).
As to `O=S(=O)(c1ccc2c(c1)CCC2)N1CCN(c2nc(-c3ccccc3)nc3ccccc23)CC1`, the max response was -9.75% (inactive).
`Cc1ccc(S(=O)(=O)N2CCN(c3nc(-c4cccs4)nc4ccccc34)CC2)cc1`: the max response was -8.42% (inactive).
As for `NS(=O)(=O)c1ccc(S(=O)(=O)N2CCN(c3nc(-c4cccs4)nc4ccccc34)CC2)cc1`, the max response was -10.5% (inactive).
For `COc1ccc(S(=O)(=O)N2CCN(c3nc(-c4cccs4)nc4ccccc34)CC2)cc1OC`, the max response was -12% (inactive).

The record behind these values is PubChem BioAssay AID2577 (National Center for Advancing Translational Sciences (NCATS), 2010).
